Data taken from the supplement of paper PMC12819154, “High-throughput peptide-centric local stability assay extends protein–ligand identification to membrane proteins, tissues and bacteria” (Nature Structural & Molecular Biology, 2025).

Compound: CN[C@@H]1C[C@H]2O[C@@](C)([C@@H]1OC)n1c3ccccc3c3c4c(c5c6ccccc6n2c5c31)C(=O)NC4 [staurosporine]
Test: log2 fold change of tryptic peptide abundance, ligand vs vehicle (limited proteolysis) (log2 ratio); higher = more trypsin-susceptible (destabilized)
Details: ligand concentration: 20 uM; sample: mouse liver crude lysate; replicate design: treated separately

UniProt Q91YQ1, sequence (Q91YQ1 whole entry): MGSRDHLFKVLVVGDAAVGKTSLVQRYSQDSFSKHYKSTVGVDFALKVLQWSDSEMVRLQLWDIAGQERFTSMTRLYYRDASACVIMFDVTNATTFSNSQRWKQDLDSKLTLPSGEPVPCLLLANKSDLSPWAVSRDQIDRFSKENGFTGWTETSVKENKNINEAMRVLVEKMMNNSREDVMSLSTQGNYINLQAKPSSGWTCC
UniProt Q60932, sequence (Q60932 whole entry): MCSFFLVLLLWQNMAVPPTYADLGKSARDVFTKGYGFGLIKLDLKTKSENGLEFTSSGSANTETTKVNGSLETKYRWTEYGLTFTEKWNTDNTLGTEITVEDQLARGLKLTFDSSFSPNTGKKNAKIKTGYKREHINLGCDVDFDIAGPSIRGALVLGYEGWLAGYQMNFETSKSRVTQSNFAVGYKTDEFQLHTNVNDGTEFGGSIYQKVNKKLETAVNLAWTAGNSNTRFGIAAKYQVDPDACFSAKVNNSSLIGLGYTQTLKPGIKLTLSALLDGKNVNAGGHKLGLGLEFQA
UniProt Q01705, sequence (Q01705 whole entry): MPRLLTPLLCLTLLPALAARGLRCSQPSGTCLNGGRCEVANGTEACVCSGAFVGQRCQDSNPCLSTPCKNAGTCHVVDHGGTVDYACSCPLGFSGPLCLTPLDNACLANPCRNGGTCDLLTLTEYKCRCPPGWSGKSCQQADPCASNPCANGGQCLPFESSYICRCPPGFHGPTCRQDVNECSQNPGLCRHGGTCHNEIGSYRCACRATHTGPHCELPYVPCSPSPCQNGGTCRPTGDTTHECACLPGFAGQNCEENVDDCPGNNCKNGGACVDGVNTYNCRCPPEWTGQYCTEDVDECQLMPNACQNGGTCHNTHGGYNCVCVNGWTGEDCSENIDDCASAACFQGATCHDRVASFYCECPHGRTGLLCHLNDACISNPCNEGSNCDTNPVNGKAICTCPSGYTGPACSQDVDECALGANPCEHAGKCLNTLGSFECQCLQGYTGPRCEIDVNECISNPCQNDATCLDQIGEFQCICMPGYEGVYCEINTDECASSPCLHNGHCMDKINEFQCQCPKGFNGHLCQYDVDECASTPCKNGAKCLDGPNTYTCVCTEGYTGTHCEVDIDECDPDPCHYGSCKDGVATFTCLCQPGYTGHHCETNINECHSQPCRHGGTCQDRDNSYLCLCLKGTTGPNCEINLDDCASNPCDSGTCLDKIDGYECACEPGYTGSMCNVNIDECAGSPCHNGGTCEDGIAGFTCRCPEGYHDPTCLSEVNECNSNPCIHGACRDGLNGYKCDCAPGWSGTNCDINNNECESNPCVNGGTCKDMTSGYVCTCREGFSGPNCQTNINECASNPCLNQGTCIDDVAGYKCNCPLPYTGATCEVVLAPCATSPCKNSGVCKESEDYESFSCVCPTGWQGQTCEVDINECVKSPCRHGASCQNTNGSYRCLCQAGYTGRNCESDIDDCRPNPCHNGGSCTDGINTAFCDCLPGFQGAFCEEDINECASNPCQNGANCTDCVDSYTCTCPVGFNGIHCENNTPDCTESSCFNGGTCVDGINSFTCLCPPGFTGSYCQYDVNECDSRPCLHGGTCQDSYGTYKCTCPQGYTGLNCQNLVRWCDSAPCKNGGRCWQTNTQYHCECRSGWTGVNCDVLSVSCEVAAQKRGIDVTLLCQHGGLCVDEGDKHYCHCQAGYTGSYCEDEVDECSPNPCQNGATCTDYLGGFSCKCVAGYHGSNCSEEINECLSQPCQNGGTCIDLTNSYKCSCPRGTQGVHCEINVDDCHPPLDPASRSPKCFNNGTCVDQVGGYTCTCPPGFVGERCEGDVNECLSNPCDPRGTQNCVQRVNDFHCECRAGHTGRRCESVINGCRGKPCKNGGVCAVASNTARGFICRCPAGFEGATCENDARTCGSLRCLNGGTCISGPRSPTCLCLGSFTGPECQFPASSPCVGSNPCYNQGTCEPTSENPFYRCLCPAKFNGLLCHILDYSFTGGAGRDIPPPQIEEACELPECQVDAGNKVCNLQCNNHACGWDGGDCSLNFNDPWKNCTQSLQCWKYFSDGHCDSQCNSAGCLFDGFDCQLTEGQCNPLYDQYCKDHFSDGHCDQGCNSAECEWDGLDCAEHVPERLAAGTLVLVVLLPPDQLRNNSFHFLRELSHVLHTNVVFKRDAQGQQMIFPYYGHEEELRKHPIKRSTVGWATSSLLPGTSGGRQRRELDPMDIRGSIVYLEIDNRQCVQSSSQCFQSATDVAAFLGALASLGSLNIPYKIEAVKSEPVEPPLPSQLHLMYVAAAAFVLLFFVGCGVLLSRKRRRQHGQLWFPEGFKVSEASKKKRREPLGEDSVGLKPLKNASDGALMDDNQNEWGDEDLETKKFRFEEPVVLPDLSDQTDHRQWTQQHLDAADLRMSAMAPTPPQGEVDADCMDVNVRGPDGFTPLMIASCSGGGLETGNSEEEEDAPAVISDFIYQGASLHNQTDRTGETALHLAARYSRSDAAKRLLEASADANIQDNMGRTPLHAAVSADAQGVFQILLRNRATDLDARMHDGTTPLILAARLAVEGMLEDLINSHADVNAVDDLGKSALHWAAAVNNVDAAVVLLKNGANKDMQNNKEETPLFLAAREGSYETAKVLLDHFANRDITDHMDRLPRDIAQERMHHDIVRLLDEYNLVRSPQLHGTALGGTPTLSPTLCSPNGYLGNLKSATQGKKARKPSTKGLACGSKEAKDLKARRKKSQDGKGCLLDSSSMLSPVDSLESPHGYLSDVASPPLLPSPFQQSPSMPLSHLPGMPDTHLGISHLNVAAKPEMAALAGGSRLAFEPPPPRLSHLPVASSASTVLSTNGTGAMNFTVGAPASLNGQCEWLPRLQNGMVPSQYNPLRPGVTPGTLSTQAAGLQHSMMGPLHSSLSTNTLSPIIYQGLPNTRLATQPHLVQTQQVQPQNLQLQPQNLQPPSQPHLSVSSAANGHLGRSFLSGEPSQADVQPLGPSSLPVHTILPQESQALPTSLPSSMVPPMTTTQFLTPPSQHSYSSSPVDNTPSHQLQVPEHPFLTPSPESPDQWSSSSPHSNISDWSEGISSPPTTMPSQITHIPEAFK
UniProt Q9JIZ0, sequence (Q9JIZ0 whole entry): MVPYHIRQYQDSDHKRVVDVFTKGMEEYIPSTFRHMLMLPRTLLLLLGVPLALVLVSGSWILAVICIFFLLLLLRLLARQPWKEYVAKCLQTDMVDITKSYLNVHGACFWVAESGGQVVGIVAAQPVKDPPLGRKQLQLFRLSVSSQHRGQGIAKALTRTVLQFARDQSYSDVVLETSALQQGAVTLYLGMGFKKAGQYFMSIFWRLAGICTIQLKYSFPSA
UniProt Q62393, sequence (Q62393 whole entry): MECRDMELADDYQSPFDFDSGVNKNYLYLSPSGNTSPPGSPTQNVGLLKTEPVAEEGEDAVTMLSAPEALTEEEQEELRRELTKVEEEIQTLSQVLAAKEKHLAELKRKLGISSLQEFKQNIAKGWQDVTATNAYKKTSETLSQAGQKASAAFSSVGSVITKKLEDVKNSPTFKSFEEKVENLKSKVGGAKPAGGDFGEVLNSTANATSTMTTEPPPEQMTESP
UniProt Q9D517, sequence (Q9D517 whole entry): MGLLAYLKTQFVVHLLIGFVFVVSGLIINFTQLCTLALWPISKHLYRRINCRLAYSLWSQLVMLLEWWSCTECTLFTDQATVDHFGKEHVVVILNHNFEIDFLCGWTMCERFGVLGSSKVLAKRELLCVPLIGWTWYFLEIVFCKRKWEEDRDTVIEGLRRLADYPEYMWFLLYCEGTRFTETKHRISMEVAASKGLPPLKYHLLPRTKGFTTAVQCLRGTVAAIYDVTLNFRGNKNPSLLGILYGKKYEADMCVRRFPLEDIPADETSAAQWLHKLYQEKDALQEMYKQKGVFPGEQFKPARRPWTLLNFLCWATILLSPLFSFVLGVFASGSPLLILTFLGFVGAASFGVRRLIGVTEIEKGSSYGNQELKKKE
UniProt Q8CC86, sequence (Q8CC86 whole entry): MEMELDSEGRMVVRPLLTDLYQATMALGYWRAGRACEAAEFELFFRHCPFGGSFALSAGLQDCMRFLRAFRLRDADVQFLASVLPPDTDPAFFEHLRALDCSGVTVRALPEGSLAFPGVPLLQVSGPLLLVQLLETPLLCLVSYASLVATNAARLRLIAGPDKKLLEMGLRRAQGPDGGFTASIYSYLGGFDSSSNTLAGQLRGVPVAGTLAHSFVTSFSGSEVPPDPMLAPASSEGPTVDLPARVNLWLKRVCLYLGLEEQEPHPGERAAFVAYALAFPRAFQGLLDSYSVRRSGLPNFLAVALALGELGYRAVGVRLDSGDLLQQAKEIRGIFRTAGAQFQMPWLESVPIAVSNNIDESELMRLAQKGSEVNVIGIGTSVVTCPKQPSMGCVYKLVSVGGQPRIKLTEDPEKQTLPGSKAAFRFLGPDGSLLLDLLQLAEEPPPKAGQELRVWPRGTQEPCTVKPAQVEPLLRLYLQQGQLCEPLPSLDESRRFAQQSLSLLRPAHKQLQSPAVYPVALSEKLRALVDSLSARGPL
UniProt P98154, sequence (P98154 whole entry): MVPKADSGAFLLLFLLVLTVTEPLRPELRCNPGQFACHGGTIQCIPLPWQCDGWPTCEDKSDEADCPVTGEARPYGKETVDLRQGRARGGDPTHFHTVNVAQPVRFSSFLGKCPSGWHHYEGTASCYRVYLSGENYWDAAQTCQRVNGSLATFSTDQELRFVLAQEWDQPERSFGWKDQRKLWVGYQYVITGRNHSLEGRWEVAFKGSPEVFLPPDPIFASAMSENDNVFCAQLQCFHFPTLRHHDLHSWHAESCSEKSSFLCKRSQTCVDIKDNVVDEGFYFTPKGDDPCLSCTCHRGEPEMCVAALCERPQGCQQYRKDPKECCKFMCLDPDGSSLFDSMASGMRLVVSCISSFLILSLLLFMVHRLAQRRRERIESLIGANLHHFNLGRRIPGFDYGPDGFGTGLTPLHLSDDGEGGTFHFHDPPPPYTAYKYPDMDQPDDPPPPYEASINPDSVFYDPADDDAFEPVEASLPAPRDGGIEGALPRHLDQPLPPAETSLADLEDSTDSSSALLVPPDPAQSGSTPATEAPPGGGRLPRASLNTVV

Row | Target | log2 fold change
1 | UniProt Q05421 (peptide sequence: FGPVFTLHLGQR, peptide start residue: 64) | 0.247
2 | UniProt Q9D517 (peptide sequence: GLPPLKYHLLPR, peptide start residue: 196) | 0.633
3 | UniProt Q9EPJ9 (peptide sequence: DVTTFFSGK, peptide start residue: 289) | 0.513
4 | UniProt Q9ERK4 (peptide sequence: LLQAFLER, peptide start residue: 707) | 0.291
5 | UniProt Q01705 (peptide sequence: QWTQQHLDAADLR, peptide start residue: 1832) | -0.742
6 | UniProt Q9WVJ2 (peptide sequence: GSIDEVDKR, peptide start residue: 322) | -0.456
7 | UniProt O54785 (peptide sequence: GFFGQAIK, peptide start residue: 340) | -0.88
8 | UniProt P31750 (peptide sequence: HPFLTALK, peptide start residue: 209) | -1.6
9 | UniProt Q60855 (peptide sequence: DLKPENILVDRDFHIK, peptide start residue: 138) | 1.33
10 | UniProt Q9EP53 (peptide sequence: SHLLQQNQR, peptide start residue: 890) | -0.636
11 | UniProt Q62393 (peptide sequence: GWQDVTATNAYK, peptide start residue: 125) | 0.581
12 | UniProt Q9JIZ0 (peptide sequence: LAGICTIQLK, peptide start residue: 207) | 0.276
13 | UniProt Q91YQ1 (peptide sequence: STVGVDFALK, peptide start residue: 38) | 0.602
14 | UniProt Q8CIN4 (peptide sequence: TIVSIGDPK, peptide start residue: 238) | -2.05
15 | UniProt Q9JLB2 (peptide sequence: DRFASAVPHTTR, peptide start residue: 505) | 0.704
16 | UniProt P98154 (peptide sequence: GGDPTHFHTVNVAQPVR, peptide start residue: 89) | -1.16
17 | UniProt Q60932 (peptide sequence: LTFDSSFSPNTGKK, peptide start residue: 110) | -0.605
18 | UniProt Q8CC86 (peptide sequence: VCLYLGLEEQEPHPGER, peptide start residue: 253) | -0.575
19 | UniProt P70236 (peptide sequence: ADDLEPIVELGR, peptide start residue: 50) | -2.01
